Bioassay records as filed in PubChem BioAssay.
This is a sample that favours compounds with a hit; in the whole collection about 19% have one here.
TDP1 cell noCPT: qHTS for Inhibitors of human tyrosyl-DNA phosphodiesterase 1 (TDP1): qHTS in cells in absence of CPT. Potency, µM (doses to about 46.2 µM), hits mostly inhibitors. 420,000 tested, 15% active. AID 686978, 2013. DT40 Tdp1-/- hTDP1 cells, no CPT, ATP luminescence, 48 h; also: nearly all actives have a fitted effect of over 55% in size
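Cells were dispensed at 400 per well, compounds added by pin tool, plates incubated ≥48 hr at 37 °C, then CellTiter-Glo added for 30 min at room temperature before luminescence reading. Line: DT40 Tdp1-/- complemented with hTDP1; camptothecin omitted.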
TDP1 cell CPT: growth inhibition of DT40 Tdp1-/-;hTDP1 cells with camptothecin (screen for TDP1 inhibitors) | 420,000 tested, 12% active | Potency, µM (titrated, usually from 46.2 µM), hits mostly inhibitors | chicken DT40 Tdp1-/-;hTDP1 cells + 20 nM CPT, ATP luminescence, 48 h | AID 686979; also: nearly all actives have a fitted effect of over 55% in size
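Chicken DT40 Tdp1-/- cells stably complemented with human TDP1 were seeded at 400 cells/well in medium containing 20 nM camptothecin, exposed to pin-transferred compounds, and grown at 37 °C for at least 48 hr. Viability was read as ATP luminescence.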
HT1080NT lethal: kills 2HG-producing HT-1080-NT fibrosarcoma cells. Potency, µM (highest dose often 46.1 µM), hits mostly cytotoxic. HT-1080-NT fibrosarcoma viability, CellTiter-Glo ATP luminescence, 48 h. 360,000 tested, 1.6% active. AID 686970;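 also: NT is the 2HG producing partner of a matched IDH1 knockdown line; nearly all actives have a fitted effect of over 55% in size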
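Read-out is CellTiter-Glo luminescence after 10 minutes at room temperature, following 48 hours' compound treatment of HT-1080-NT cells (750 cells/well, RPMI, 5% FBS, 37 degrees C).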
IL-1B inflam inh: inflammasome signaling inhibition, IL-1 beta readout | 360,000 tested, 4.7% active | activity change, % at 57.5 µM | THP-1 LPS/ATP IL-1B secretion, AlphaLISA, 16 h; hits give low values; in the data active = activity change below about -50%; inconclusive = mostly about -30% to -49%
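Secreted IL-1B measured by AlphaLISA bead assay after 16 h compound exposure of THP-1 cells; compounds (final up to 57.5 uM) added 1 h before LPS (250 ng/mL) and ATP (1.25 mM) stimulation; lower signal means less secretion.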
HT1080 IDH1KD tx: toxicity to HT-1080 IDH1 knockdown cells (counter line). HT-1080 IDH1 knockdown viability, ATP luminescence, 48 h. Potency, µM (titrated, usually from 46.1 µM), most hits filed as cytotoxic. 360,000 tested, 2% active
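Assay cells: HT-1080 with IDH1 knockdown, 750 per well, RPMI/5% FBS. Exposure: 48 h at 37 °C following 2 h pre-incubation. Read: CellTiter-Glo luminescence; fitted concentration-response, curve class assigned.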
Hits are given with their value; – = inactive; ? = inconclusive; · = no result given; [ ] = another dose, or the depositor's remark. Unless noted, calls follow the shape of the dose curve; as a rule, active = well fitted curve in the direction sought with a large enough effect; inconclusive = small, poorly fitted or top-dose-only effect, or another doubt; inactive = no such curve, though single readings can be large; an effect the other way counts as inactive or inconclusive.

SMILES	TDP1 cell noCPT	TDP1 cell CPT	HT1080NT lethal	IL-1B inflam inh	HT1080 IDH1KD tx
COc1cc(Cn2nnc3ccccc32)cc(Br)c1O	–	–	–	–	–
Cc1nc2ccc(Cc3ccc4nc(C)[nH]c4c3)cc2[nH]1	?	26µM	–	–	–
CCCc1ccc(-c2cc(C(=O)Nc3ccc([N+](=O)[O-])cn3)c3ccccc3n2)cc1	?	–	–	–	–
CCCC(=O)NCc1nc2cccnc2n1Cc1ccc(F)cc1	–	–	·	·	·
Cc1ccc(-n2c(SCC(=O)N3CC(=O)Nc4ccccc43)nc3ccccc3c2=O)cc1	?	?	–	-74.4	–
Cc1ccccc1OCc1nc(C#N)c(N2CCCC2)o1	–	–	–	-58.4	–
Cc1cc(=O)c2ccccc2[nH]1	–	–	–	–	–
O=C(CCN1CCCC1=O)NC1CCCc2c1cnn2-c1ccc(F)cc1F (stereo not drawn)	–	–	–	–	–
CC(=O)Nc1ccc(S(=O)(=O)N2CCN(S(=O)(=O)N3CCOCC3)CC2)cc1	?	?	–	–	–
NCC1CCC(C(=O)O)CC1 (stereo not drawn)	–	–	·	·	·
COc1cc(NC(=O)Cn2ccsc2=N)cc(OC)c1	–	?	–	–	–
Cc1ccc(NS(=O)(=O)c2cc(C(=O)Nc3cccc(N(C)S(C)(=O)=O)c3)ccc2C)c(C)c1	18.4µM	16.4µM	–	–	–
COc1cc(=O)n2c(c1C(=O)NC(C)c1ccco1)CCN(Cc1cc(C)ccc1C)CC2 (stereo not drawn)	–	–[9.04 µM]	·	·	·
C=COC(=O)NC1CCc2cc(OC)c(OC)c(OC)c2-c2ccc(SC)c(=O)cc21 (stereo not drawn)	0.0164µM	0.0259µM	0.184µM	–	?
O=S(=O)(c1ccc2oc3ccccc3c2c1)N1CCCC1	?	–	–	–	–
COc1ccc(N2CCN(C(=O)c3cc4cc(Cl)ccc4[nH]3)CC2)cc1	?	?	–	–	–
CN(C(=O)CSCC(=O)Nc1ccc(Cl)cc1)C1CCCCC1	14.6µM	?	?	-53.2	–
COc1ccccc1CNC(=O)c1ccc(-c2nc(CS(=O)c3ccc(C)cc3)c(C)o2)cc1 (stereo not drawn)	13µM	?	·	·	·
CCOc1ccc(CCNc2cc(C)nc3ncnn23)cc1OCC	15µM	21µM	–	–	–
CCOc1ccc(-c2nc3c(C#N)c[nH]n3c2NC2CCCCC2)cc1	7.31µM	8.2µM	·	·	·
CCCCCCCCCCCCCCCC(=O)OC(CC(=O)O)C[N+](C)(C)C (stereo not drawn)	?	5.8µM	9.2µM	–	?
c1ccc(-c2cc3c(N4CCOCC4)ncnc3s2)cc1	14.6µM	16.4µM	?	-61.8	?
